Among the test systems are HT29 colon; SNB-75 CNS; SNB-19 CNS; U251 CNS; PC-3 prostate; SK-MEL-5 melanoma; UACC-62 melanoma; LOX IMVI melanoma; SK-MEL-28 melanoma.
Common to all, as to test: NCI-60 one-dose screen, 48 h (100 = growth as untreated, 0 = no growth, -100 = all killed)
Common to all, as to conditions: 10 µM unless noted

About 83,000 compounds went through this panel and 20% of them were active in at least one assay; those are over-represented in the sample as a whole.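 Each cell line was grown in a 96-well plate and treated with one concentration of compound for 48 hours. Values below 10 were considered active.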 Values without a mark were called inactive. Calls of active or inactive are those of the source.

In the case of `Cc1ccc(NC(=O)N[C@@H](Cc2cc(F)cc(F)c2)C(=O)NC2C(=O)N3CCC[C@H]3C(=O)N3CCCC[C@H]3C(=O)N[C@@H](C)C(=O)N3C[C@H](C)C[C@H]3C(=O)O[C@H]2C)c(F)c1` (stereo not given in full), the growth in the assay on HT29 colon was 26.5%; in the assay on SNB-75 CNS, 34.7%; in the assay with SNB-19 CNS, 26.3%; with U251 CNS, 28.3%; with PC-3 prostate it was 15%; in the assay with SK-MEL-5 melanoma it was 2.32% (active). In addition, the growth in the assay on UACC-62 melanoma was 30.3%; with LOX IMVI melanoma, 25.3%; with SK-MEL-28 melanoma it was 44.1%.

With `COc1cc2c3c(n(CCCNC4CCC4)c(=O)c2cc1OC)-c1cc2c(cc1C3=O)OCO2`, the growth with HT29 colon is -64.1% (active); with SNB-75 CNS, -67% (active); in the assay on SNB-19 CNS, -25.2% (active); in the assay on U251 CNS, -88.9% (active); with PC-3 prostate, -78.7% (active); in the assay on SK-MEL-5 melanoma, 76.8%. In addition, the growth in the assay on UACC-62 melanoma was 59.1%; in the assay on LOX IMVI melanoma, -72.8% (active); with SK-MEL-28 melanoma it was 86.7%.

`C=C1C(=O)O[C@@H]2C[C@@H](C)CCC(=O)[C@](C)(OC(C)=O)C[C@H](OC(=O)/C(C)=C\C)[C@@H]12`: the growth with HT29 colon is 52.5%; with SNB-75 CNS, 80.6%; in the assay on SNB-19 CNS it was 90.6%; with U251 CNS, 88.8%; in the assay with PC-3 prostate it was 79.1%; with LOX IMVI melanoma, 54.8%.

For the molecule `O=S(=O)(Nc1cc(Cl)c(F)c(Cl)c1)c1ccc(-c2cnc(C3CC3)o2)cc1`, the growth in the assay on HT29 colon was 13.4%; in the assay on SNB-75 CNS, -4.2% (active); in the assay on SNB-19 CNS, 44.3%; in the assay on U251 CNS, 30.4%; in the assay with PC-3 prostate, 25.2%; with SK-MEL-5 melanoma, 28.8%. Further, the figures for the growth in the assay on UACC-62 melanoma, with LOX IMVI melanoma and with SK-MEL-28 melanoma were 42.6%, 43.2% and 66.7%, respectively.

Regarding `COc1cc(/C=C2\SC(=O)NC2=O)ccc1OCC(=O)Nc1ccc(C(=O)/C=C/c2cc3ccccc3nc2Cl)cc1`, the growth is 69.9% in the assay with HT29 colon; 85.6% in the assay with SNB-19 CNS; 90.3% with U251 CNS; 82.1% in the assay with PC-3 prostate; 32.7% in the assay on SK-MEL-5 melanoma; 84.3% in the assay with UACC-62 melanoma. The growth in the assay on LOX IMVI melanoma is 81.6%; in the assay on SK-MEL-28 melanoma it was 105%.

With `Cn1nc(Nc2ccccc2)c(C(=O)NN)c1N`, the growth in the assay with HT29 colon is 103%; with SNB-75 CNS, 81.6%; with SNB-19 CNS, 101%; in the assay with U251 CNS it was 102%; with PC-3 prostate, 95.1%; with SK-MEL-5 melanoma it was 99.3%. Moreover, the growth in the assay on UACC-62 melanoma is 96.8%; in the assay on LOX IMVI melanoma it was 97.2%; with SK-MEL-28 melanoma, 103%.

Turning to `CC[C@@](C)(NC(=O)C(C)(C)NC(=O)[C@@H](NC(=O)[C@@H]1CCCN1C(=O)C(C)(C)NC(=O)[C@H](CC(C)C)NC(=O)CNC(=O)C(C)(C)NC(=O)[C@@H](NC(=O)C(C)(C)NC(=O)[C@H](CCC(N)=O)NC(=O)[C@H](C)NC(=O)C(C)(C)NC(=O)[C@H](C)NC(=O)C(C)(C)NC(=O)[C@@H]1CCCN1C(=O)C(C)(C)NC(C)=O)C(C)C)C(C)C)C(=O)N[C@@H](CCC(N)=O)C(=O)N[C@@H](CCC(N)=O)C(=O)N[C@H](CO)Cc1ccccc1`, the growth with HT29 colon is 17.4% [4.25 µM]; with SNB-75 CNS, 3.47% [4.25 µM] (active); in the assay with U251 CNS, 33.1% [4.25 µM]; in the assay on PC-3 prostate, 16.2% [4.25 µM]; in the assay with SK-MEL-5 melanoma, -39.8% [4.25 µM] (active); in the assay on UACC-62 melanoma it was 47.5% [4.25 µM]. Besides, the results for the growth in the assay with LOX IMVI melanoma and in the assay with SK-MEL-28 melanoma were 4.55% [4.25 µM] (active) and 27.5% [4.25 µM], respectively.

With `C#CCOc1ccc(C(Nc2ccc(Cl)cc2)c2nnnn2C2CCCCC2)cc1` (stereo not given), the growth is 92% in the assay with HT29 colon; 87.4% in the assay on SNB-75 CNS; 89.5% with SNB-19 CNS; 86.9% with U251 CNS; 75.2% in the assay on PC-3 prostate; 92.3% in the assay on SK-MEL-5 melanoma. For the same molecule, the growth with UACC-62 melanoma was 72.4%; in the assay on LOX IMVI melanoma it was 81.4%; in the assay with SK-MEL-28 melanoma, 102%.

Turning to `CCC(CC)N1C(=O)/C(=c2\sc3n(c2=O)C2C(NN=3)N(CC)C(=O)N2CC)c2ccccc21` (stereo not given), the growth with HT29 colon was 5.44% (active); in the assay with SNB-75 CNS, -4.75% (active); with SNB-19 CNS, 26.4%; in the assay with U251 CNS, 27.1%; in the assay on PC-3 prostate, 33.7%; with SK-MEL-5 melanoma it was -20.1% (active). In addition, the values for the growth with UACC-62 melanoma, in the assay with LOX IMVI melanoma and in the assay on SK-MEL-28 melanoma were 15.2%, 17.9% and 58.6%, respectively.

With `COc1ccc(Cn2cc3c(c2-c2ccccc2)CCCc2cnoc2-3)cc1[N+](=O)[O-]`, the growth with HT29 colon is 40.8%; in the assay on SNB-75 CNS it was 55.8%; in the assay with SNB-19 CNS, 75.6%; in the assay with U251 CNS, 77.5%; in the assay with PC-3 prostate, 69.5%; in the assay on SK-MEL-5 melanoma, 71.5%. In addition, the growth with UACC-62 melanoma was 52.1%; in the assay with LOX IMVI melanoma it was 87.8%; in the assay with SK-MEL-28 melanoma, 76.9%.

As for `C[C@H]1[C@H](C)CC[C@]2(COC(=O)c3cccnc3)CC[C@]3(C)C(=CC[C@@H]4[C@@]5(C)CCCNC(C)(C)[C@@H]5CC[C@]43C)[C@H]12`, the growth is 45.5% in the assay on HT29 colon; 88.6% in the assay on SNB-19 CNS; 64.4% in the assay with U251 CNS; 35.8% with PC-3 prostate; 56.4% with SK-MEL-5 melanoma; 53.4% with UACC-62 melanoma. In the assay with SK-MEL-28 melanoma, the growth is 75%.

On to `O=C(NCCCCCCNC(=O)c1c2c(nc3ccccc13)-c1cccnc1SC2)c1c2c(nc3ccccc13)-c1cccnc1SC2`, for which the growth is 53.7% with HT29 colon; 62.9% in the assay with SNB-75 CNS; 66.5% with SNB-19 CNS; 77.6% in the assay on U251 CNS; 81% in the assay on PC-3 prostate; 84.3% with SK-MEL-5 melanoma. Moreover, the growth was 12.2% in the assay on UACC-62 melanoma, 78.6% with LOX IMVI melanoma and 27.7% in the assay on SK-MEL-28 melanoma.

In the case of `CC(=O)NC(C)(C)C(=O)N1CCC[C@H]1C(=O)NC(C)(C)C(=O)N[C@@H](C)C(=O)NC(C)(C)C(=O)N[C@@H](C)C(=O)N[C@@H](CCC(N)=O)C(=O)NC(C)(C)C(=O)N[C@H](C(=O)NC(C)(C)C(=O)NCC(=O)N[C@@H](CC(C)C)C(=O)NC(C)(C)C(=O)N1CCC[C@H]1C(=O)N[C@H](C(=O)NC(C)(C)C(=O)NC(C)(C)C(=O)N[C@@H](CCC(N)=O)C(=O)N[C@@H](CCC(N)=O)C(=O)N[C@H](CO)Cc1ccccc1)C(C)C)C(C)C`, the growth in the assay with HT29 colon was 71% [4.25 µM]; with SNB-75 CNS, 33.4% [4.25 µM]; in the assay with SNB-19 CNS, 52.5% [4.25 µM]; in the assay with U251 CNS it was 62.3% [4.25 µM]; in the assay on PC-3 prostate it was 28.3% [4.25 µM]; in the assay on SK-MEL-5 melanoma, 38.2% [4.25 µM]. The growth in the assay with UACC-62 melanoma was 95.8% [4.25 µM]; in the assay with LOX IMVI melanoma it was 84.3% [4.25 µM]; in the assay with SK-MEL-28 melanoma, 65.3% [4.25 µM].

(Values after PubChem BioAssay (NCI).)
